# Bioassay records deposited in PubChem BioAssay by National Center for Advancing Translational Sciences (NCATS).
# Rows were chosen to be rich in hits. Some 17% of all compounds tested hit in one or more screens of this group.
# ClpP mod: qHTS Assay for Activators of ClpP; ATP-dependent Clp protease proteolytic subunit (Bacillus subtilis (strain 168)), P80244; purified B. subtilis ClpP, FRET peptide cleavage, 20 min; Potency, µM (series often up to 57.5 µM), for inactives: at the highest dose activity change, negative = active; 340,000 tested, 1.9% active; AID 651965, 2013; active means well fitted falling curve with a large enough effect; inconclusive means small, poorly fitted or top-dose-only effect; inactive means no such curve, though single readings can be large or run the other way; further: the source files actives as falling curves though it sought activators and does not explain the sign; nearly all actives have a fitted effect of over 65% in size
#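 ClpP 10 microg/mL final, pH 8 Tris/KCl buffer with BSA, glycerol, Tween-20; compound pinned in; FRET-FV substrate; RT 20 min; Ex320/Em430; ΔFRET vs ADEP 5.8 microM, DMSO, no enzyme.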
# TDP1 cell CPT: growth inhibition of DT40 Tdp1-/-;hTDP1 cells with camptothecin (screen for TDP1 inhibitors). Potency, µM (top dose mostly 46.2 µM), for the others: at the top dose activity change, negative = growth inhibition, actives largely listed as inhibitors. AID 686979. chicken DT40 Tdp1-/-;hTDP1 cells + 20 nM CPT, ATP luminescence, 48 h. 420,000 tested, 12% active; further: on the % scale 0 is the no-effect control and ±100 the full control effect; nearly all actives have a fitted effect of over 55% in size
#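 Chicken DT40 Tdp1-/- cells stably complemented with human TDP1 were seeded at 400 cells/well in medium containing 20 nM camptothecin, exposed to pin-transferred compounds, and grown at 37 °C for at least 48 hr. Viability was read as ATP luminescence.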
# TDP1 block: inhibitors of human tyrosyl-DNA phosphodiesterase TDP1. recombinant TDP1, AlphaScreen DNA substrate cleavage. 350,000 tested, 0.28% active. Q9NUW8. AID 485290. Potency, µM (doses to about 130 µM), inactives show at the highest dose activity change, negative = inhibition, hits mostly inhibitors; further: on the % scale 0 is the no-effect control and ±100 the full control effect; nearly all actives have a fitted effect of over 40% in size
# Target sequence (Q9NUW8 whole entry, looked up): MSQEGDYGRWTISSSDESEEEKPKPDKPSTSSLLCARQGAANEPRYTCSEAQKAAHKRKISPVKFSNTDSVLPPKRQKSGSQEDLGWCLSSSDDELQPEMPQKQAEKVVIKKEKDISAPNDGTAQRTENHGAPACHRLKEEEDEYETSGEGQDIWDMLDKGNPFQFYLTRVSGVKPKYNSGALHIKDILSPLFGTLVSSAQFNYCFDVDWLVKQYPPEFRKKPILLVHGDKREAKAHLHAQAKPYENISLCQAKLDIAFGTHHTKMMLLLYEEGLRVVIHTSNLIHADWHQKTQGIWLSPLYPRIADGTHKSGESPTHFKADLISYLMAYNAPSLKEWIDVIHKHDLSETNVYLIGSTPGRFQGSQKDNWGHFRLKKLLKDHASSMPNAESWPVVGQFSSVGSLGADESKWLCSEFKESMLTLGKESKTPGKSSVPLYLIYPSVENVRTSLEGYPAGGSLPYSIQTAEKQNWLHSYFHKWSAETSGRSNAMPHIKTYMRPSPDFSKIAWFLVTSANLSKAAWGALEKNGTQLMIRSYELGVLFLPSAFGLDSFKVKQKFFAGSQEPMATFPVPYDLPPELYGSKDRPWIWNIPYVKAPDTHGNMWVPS
#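 Enzyme-compound mixtures sat 15 min at room temperature, followed by a 5 min reaction with 15 nM final substrate and 10 min with AlphaScreen beads. Recombinant human Tdp1 was used at 1 nM final.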
# DT40 TDP1 no CPT: qHTS for Inhibitors of human tyrosyl-DNA phosphodiesterase 1 (TDP1): qHTS in cells in absence of CPT. DT40 Tdp1-/- hTDP1 cells, no CPT, ATP luminescence, 48 h. Potency, µM (top dose mostly 46.2 µM), for inactives: at the highest dose activity change, negative = growth inhibition, hits mostly inhibitors. 420,000 tested, 15% active; further: on the % scale 0 is the no-effect control and ±100 the full control effect; nearly all actives have a fitted effect of over 55% in size
#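 Camptothecin absent (DMSO only). Human TDP1-complemented DT40 knockout cells, 400 cells/well, 37 °C for minimum 48 hr; ATP measured via CellTiter-Glo, 30 min dark incubation, luminescence.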
# Active calls of the source: *; ? = inconclusive; . = no result given; [ ] = dose if it differs, or a comment. Unless noted, the call rests on the fitted dose curve; in most records, active means well fitted curve in the direction sought with a large enough effect; inconclusive means small, poorly fitted or top-dose-only effect, or another doubt; inactive means no such curve, though single readings can be large; an effect the other way counts as inactive or inconclusive. Potency means the concentration at half of the fitted maximal effect.
SMILES,ClpP mod,TDP1 cell CPT,TDP1 block,DT40 TDP1 no CPT
CC(=O)N1CCN(S(=O)(=O)c2cccc(C(=O)NCCC3=CCCCC3)c2)CC1,-3.8%,2.91µM*,4.8%,-18.5%
NS(=O)(=O)c1ccc(NC(=O)CN2CCCN(S(=O)(=O)c3ccc(F)cc3)CC2)cc1,.,-7.2%,5.4%,-28.1%
CCCCN(CCCC)CCNC(=O)Cn1nc(CC)n2c(cc3sc(C)cc32)c1=O,-1.4%,14.6µM*,-2.0%,16.4µM*
Cn1c(=O)n(C)c2cc([N+](=O)[O-])c(N3CCN(C(=O)c4ccccc4Cl)CC3)cc21,-0.5%,20.6µM*,5.3%,16.4µM*
COc1ccc(C(=O)On2c(-c3ccc(Br)cc3)nc3ccccc3c2=O)cc1,.,?,0.0%,18.4µM*
CCOc1ccc(CN2CCc3nc(Nc4ccc5c(c4)OCCO5)ncc3C2)cc1,-0.4%,?,13.8%,?
COC(=O)[C@]12CCCCC=C1N(CCc1ccc(OC)c(OC)c1)C(=O)[C@H](CC(=O)NCC1CCCCC1)C2,-4.9%,?,.,?
CN1CCN(S(=O)(=O)c2cccc(C(=O)NCCC3=CCCCC3)c2)CC1,-5.1%,?,.,?
O=C1CC(C(=O)Nc2ccc(Cl)cc2[N+](=O)[O-])C2(CCCCC2)O1 (centres undefined),28.2µM*,-12.3%,5.5%,-22.4%
COCCNC(=O)C(=O)NCC(c1cccnc1)N1CCN(c2ccccc2F)CC1 (centres undefined),-1.5%,-19.8%,0.0%,-28.9%
CCCC(=O)NC(c1ccc(N(C)C)cc1)c1c(O)ccc2ccccc12 (centres undefined),-3.5%,7.4%,5.1%,7.6%
O=C(N/N=C/c1ccc(OC(=O)c2ccccc2)cc1)c1cccnc1,.,-14.2%,.,-28.2%
C#CCNC(=O)C1=C[C@H](c2ccc(C(F)(F)F)cc2)C[C@H](OCCCCO)O1,-0.9%,?,-1.3%,-0.4%
O=c1c2ccccc2nc(SCc2nc3ccccc3s2)n1Cc1ccco1,-3.2%,13µM*,2.1%,18.4µM*
CCOC(=O)C1=C(C)Nc2ccc(C)cc2S1,-1.3%,?,5.1%,?
Cc1ccc(OCC(=O)OCC(=O)NC2CCS(=O)(=O)C2)cc1C (centres undefined),-0.3%,0.7%,.,-4.8%
COCC(=O)N1CCN(c2cccc(C(F)(F)F)c2)CC1,-0.4%,?,5.1%,-23.0%
C=CS(=O)(=O)N(Cc1ccccc1Br)[C@H](CO)Cc1ccccc1,0.3%,7.94µM*,.,7.08µM*
COc1ccc(CNC(=O)COC(=O)CCn2c(C)csc2=O)cc1OC,.,-10.1%,12.1%,-25.4%
Cc1ccccc1-c1cccc(CN2CCc3nnc(C(NS(C)(=O)=O)C(C)C)n3CC2)c1 (centres undefined),.,-9.0%[9.04 µM],.,?
O=C(NC(=O)c1cnccc1C(F)(F)F)Nc1ccccc1,.,3.0%,-5.1%,4.8%
CCC1=Nc2cc(C(=O)NC3CCCC3)ccc2Sc2ccc(Br)cc21,-0.9%,0.731µM*,7.5%,0.731µM*
Cc1cc(C(=O)N/N=C/c2cc(N=Nc3ccccc3)ccc2O)n[nH]1,0.9%,5.8µM*,-1.1%,6.51µM*
COc1ccccc1/C=C(\C#N)C(=O)c1cccn1C,-7.6%,-3.1%,.,-11.7%
Cc1cc(NC(=O)c2cc(-c3cccs3)nc3ccccc23)no1,3.8%,20.6µM*,1.1%,25.9µM*
SMILES,ClpP mod,TDP1 cell CPT,TDP1 block,DT40 TDP1 no CPT
CC(=O)NS(=O)(=O)c1ccc(NC(=O)[C@@H]2CCCN2S(=O)(=O)c2ccc(Cl)cc2)cc1,-1.0%,1.2%,2.2%,23.3%
CCN(CC(=O)Nc1cc(Cl)cc(Cl)c1)CC(=O)NC1CCS(=O)(=O)C1 (centres undefined),.,-25.3%,0.7%,?
CCN1CCN(c2ccc(S(=O)(=O)N3CCCCC3)cc2NC(=O)/C=C/c2cccc(OC)c2OC)CC1,-4.9%,?,5.6%[56.1 µM],16.4µM*
Cc1cccc(NC(=S)NC(=O)/C=C/c2ccco2)c1,.,3.26µM*,7.6%,?
CCCCOCCCNC(=O)C[C@@H]1C[C@@]2(C(=O)OC)CCCCC=C2N(Cc2ccc(Cl)cc2Cl)C1=O,0.0%,?,.,?
Cc1ccc(S(=O)(=O)NC23CC4CC(CC(C4)C2)C3)cc1,1.7%,?,-0.3%[56.1 µM],20.6µM*
CCN1CCN(CCNC(=O)C2CCCN(Cc3nc(-c4cccc(Cl)c4)oc3C)C2)CC1 (centres undefined),-1.5%,20.6µM*,3.9%,16.4µM*
Cc1ccc(S(=O)(=O)/N=C(/c2ccc(F)cc2)N2CCCCC2)cc1,31.6µM*,5.6%,7.9%,-2.8%
CC1C(=O)N(Cc2cn(CCC3OCCCO3)nn2)CCS(=O)(=O)N1Cc1ccc(-c2cccc(CO)c2)cc1 (centres undefined),-2.3%,-21.9%,.,?
CC(C)(C)OC(=O)N1CCC(c2c(C(=O)O)cnn2-c2ccc(F)cc2F)CC1,-0.3%,-1.9%,-2.5%,-3.5%
COc1cccc(C(=O)Nc2cc(NC(=O)c3ccco3)ccc2OC)c1,-0.8%,18.4µM*,6.8%,?
CCC(=O)Nc1nc2ccccc2n1Cc1ccccc1,-0.8%,14.6µM*,3.1%,16.4µM*
Cc1cccc(CNC(=O)c2cnn(-c3nccc(-c4cc(C)sc4C)n3)c2C)n1,.,7.4%[9.04 µM],.,-25.7%
CN(C)S(=O)(=O)c1cccc(C(=O)Nc2ccccc2N2CCCCC2)c1,.,?,7.0%,?
COC(=O)c1ccc2c(=O)n(CCCCCC(=O)NCc3ccc(OC)cc3)c(=O)[nH]c2c1,-14.8%,23.1µM*,-2.5%,?
CC1(C(=O)NC2CCc3ccccc32)CCN1CCc1ccccc1 (centres undefined),0.8%,16.4µM*,.,18.4µM*
COc1ccc(N2CC(C(=O)N/N=C/c3cc([N+](=O)[O-])ccc3O)CC2=O)cc1 (centres undefined),.,-20.2%,7.9%,?
O=C(NCCc1cn[nH]c1)C1CCC(=O)N(CCc2cccc(F)c2)C1 (centres undefined),-3.6%,?,1.5%,?
CCN(CC)c1ccc(/C=C/c2nc3ccccc3s2)cc1,.,.,7.9%,.
CC(C)[C@@H](CC(=O)N[C@@H]1CCCC[C@H]1C(=O)N[C@H](CC(=O)N[C@@H](CCC(=O)O)CC(=O)O)Cc1ccccc1)NC(=O)C[C@H](Cc1ccccc1)NC(=O)[C@@H]1CCCC[C@H]1N,.,.,2.5%,.
COc1ccc(-c2nc(NC(=O)C3CCN(c4nc5ccccc5o4)CC3)sc2C)cc1,-1.2%,16.4µM*,5.2%,?
